Bioassay records as filed in PubChem BioAssay.
Rows were chosen to be rich in hits. Some 4.5% of all compounds tested hit in one or more screens of this group.
Mtb FBA inh – inhibits M. tuberculosis FBA enzyme | inhibition, % at 1 µM | AID 588726 | purified M. tuberculosis FBA, fluorescence read-out | P9WQA3 | 2.3% of 360,000 active; in the data active = inhibition above about 27%
Target sequence (P9WQA3 whole entry, looked up): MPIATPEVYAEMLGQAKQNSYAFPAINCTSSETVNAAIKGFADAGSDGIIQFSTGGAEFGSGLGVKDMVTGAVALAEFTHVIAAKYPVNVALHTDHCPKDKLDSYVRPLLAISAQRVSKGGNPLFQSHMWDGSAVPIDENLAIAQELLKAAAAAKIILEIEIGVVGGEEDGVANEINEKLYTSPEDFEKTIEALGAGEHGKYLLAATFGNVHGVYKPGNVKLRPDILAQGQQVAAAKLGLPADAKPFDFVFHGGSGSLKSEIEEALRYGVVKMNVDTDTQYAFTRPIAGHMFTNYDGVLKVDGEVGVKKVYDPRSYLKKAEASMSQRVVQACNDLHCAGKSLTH
PrPC surface inh – cell surface PrPC inhibition, primary TR-FRET screen; TR-FRET read-out; inhibition, % at 13.8 µM; 0.43% of 370,000 active; in the data active = inhibition above about 24%
GDH-TPI inh – GDH-TPI coupled enzyme inhibition counter-screen; AID 588335; inhibition, % at 4.8 µM; GDH-TPI coupled enzyme counterscreen, NADH absorbance; 1.2% of 360,000 active; in the data active = inhibition above about 30%
PrP 5UTR inh – inhibition of PrP 5' UTR reporter expression; inhibition, % (no concentration beside the values); 0.35% of 340,000 active; AID 488862; cell-based PrP 5' UTR mRNA reporter, plate reader; in the data active = inhibition above about 52%
BJeLR lethal – kills HRASV12-expressing BJeLR cells. inhibition, % (no concentration beside the values). BJeLR (HRASV12) viability, CellTiter-Glo ATP luminescence, 48 h. 0.17% of 300,000 active. AID 1554; in the data active = inhibition above about 50%
PfHsp40 yeast – compounds rescuing yeast from Plasmodium falciparum HSP40 toxicity | S. cerevisiae expressing PfHsp40, growth rescue, ATP luminescence | growth rescue, % at 12.5 µM | AID 504582 | 0.68% of 340,000 active; in the data active = growth rescue above about 28%, passing the limit was not always enough;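 note: yeast W303a lacking pdr1 and pdr3 grown in galactose medium; growth measured after three days at 30 °C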
A number is an active result.

For O=C(NCCc1ccccc1C(F)(F)F)C1CCC(=O)N(CCCN2CCCC2=O)C1 (centres undefined) the results were Mtb FBA inh inactive, PrPC surface inh inactive, GDH-TPI inh inactive, PrP 5UTR inh inactive, BJeLR lethal inactive and PfHsp40 yeast inactive.
For CCn1cc(/C=C(\NC(=O)c2ccccc2F)C(=O)N2CCOCC2)c2ccccc21 the results were Mtb FBA inh inactive, GDH-TPI inh 31, PrP 5UTR inh inactive, BJeLR lethal inactive and PfHsp40 yeast inactive.
CCOc1ccc(CN(C)C(=O)CNC(=O)C2CCCCC2)cc1OC was read as Mtb FBA inh inactive, PrPC surface inh inactive, GDH-TPI inh inactive, PrP 5UTR inh inactive, BJeLR lethal inactive and PfHsp40 yeast inactive.
COc1cc(/C=N/NC(=O)c2ccoc2C)cc(OC)c1OC was read as Mtb FBA inh inactive, PrPC surface inh inactive, GDH-TPI inh inactive, BJeLR lethal inactive and PfHsp40 yeast inactive.
CN(C(=O)CSc1nnc(-c2ccccc2)n1C)C1CCS(=O)(=O)C1 (centres undefined) was read as Mtb FBA inh inactive, PrPC surface inh inactive, GDH-TPI inh inactive, PrP 5UTR inh inactive, BJeLR lethal inactive and PfHsp40 yeast 44.
O=C(c1cc2cc(Cl)ccc2[nH]1)N1CCN(c2ccccn2)CC1 was read as Mtb FBA inh inactive, PrPC surface inh inactive, GDH-TPI inh inactive, PrP 5UTR inh inactive, BJeLR lethal inactive and PfHsp40 yeast inactive.
`CC(C)COc1cccc(C(=O)Nc2ccc(S(=O)(=O)N3CCOCC3)cc2)c1` gave Mtb FBA inh inactive, PrPC surface inh inactive, GDH-TPI inh inactive, PrP 5UTR inh inactive, BJeLR lethal inactive and PfHsp40 yeast inactive.
`CCN(CC)c1ccc(/C=N/NC(=O)OC)c(O)c1` gave Mtb FBA inh inactive, PrPC surface inh inactive, GDH-TPI inh 43, PrP 5UTR inh inactive, BJeLR lethal inactive and PfHsp40 yeast inactive.
For C=C(C)COc1ccc2c(C)c(C)c(=O)oc2c1OCC(=C)C the results were Mtb FBA inh inactive, PrPC surface inh inactive, GDH-TPI inh inactive, PrP 5UTR inh inactive, BJeLR lethal inactive and PfHsp40 yeast inactive.
c1ccc(Cn2ccc3ccc(-c4ccc5ccn(Cc6cccc(-c7cccs7)c6)c5c4)cc32)cc1 was read as PrPC surface inh inactive.
`Cc1ccc(C)c(S(=O)(=O)N2CCN(C(=O)Cc3sc(C)nc3-c3ccc(F)cc3)CC2)c1` gave Mtb FBA inh inactive, PrPC surface inh inactive, GDH-TPI inh inactive, PrP 5UTR inh inactive and PfHsp40 yeast inactive.
For COc1cc(/C=N/NC(=S)NCCN2CCOCC2)cc(OC)c1O the results were Mtb FBA inh inactive, PrPC surface inh inactive, GDH-TPI inh 49, PrP 5UTR inh inactive, BJeLR lethal inactive and PfHsp40 yeast inactive.
Screening CCCC1CCC2(CC1)CCC2OC(=S)Nc1ccc(I)cc1 (centres undefined) returned PrPC surface inh inactive.
Screening COc1cccc(/C=C2/SC(=O)N(CC(=O)N3CCc4ccccc4C3)C2=O)c1OCC(=O)O returned Mtb FBA inh inactive, PrPC surface inh inactive, GDH-TPI inh 32.1, PrP 5UTR inh inactive, BJeLR lethal inactive and PfHsp40 yeast inactive.
COC(=O)[C@]12C[C@H](CC(=O)NCCc3ccccc3OC)C(=O)N(Cc3cccc4ccccc34)C1=C[C@H](C1CCCC1)O[C@@H]2C was read as PrPC surface inh inactive.
`O=C(O)c1ccc(-c2nc3ccccc3[nH]2)cc1` gave Mtb FBA inh active, PrPC surface inh inactive, GDH-TPI inh inactive, PrP 5UTR inh inactive, BJeLR lethal inactive and PfHsp40 yeast inactive.
Screening C=CC[C@@H](Cc1ccc(F)cc1)C(=O)OC[C@@H]1CCCN1C(=O)[C@H](CC=C)CC(=O)N(CCO)Cc1ccccc1 returned Mtb FBA inh inactive, PrPC surface inh inactive, GDH-TPI inh inactive, PrP 5UTR inh inactive and PfHsp40 yeast 37.
Screening Cc1c(CC(=O)O)c(=O)oc2cc3occ(-c4ccccc4)c3cc12 returned Mtb FBA inh inactive, PrPC surface inh inactive, GDH-TPI inh inactive, PrP 5UTR inh inactive, BJeLR lethal inactive and PfHsp40 yeast inactive.
Screening COc1ccc(CN2C3=NC(c4ccccc4)CC(=O)N3/C(=C\c3ccccc3)C2c2ccccc2)c(OC)c1 (centres undefined) returned PrPC surface inh inactive.
COc1ccc(CCNCC(O)COc2cccc(C)c2)cc1OC (centres undefined) was read as PrPC surface inh inactive.
Screening Cc1ccc(C(=O)N/C(=C\c2ccc(-c3cccc([N+](=O)[O-])c3)o2)C(=O)NCCCN2CCOCC2)cc1 returned Mtb FBA inh inactive, PrPC surface inh inactive, GDH-TPI inh 47.0, PrP 5UTR inh inactive, BJeLR lethal inactive and PfHsp40 yeast inactive.
Screening COc1ccc2nc(-c3ccccc3)[nH]c2c1 returned Mtb FBA inh 149.9, PrPC surface inh inactive, GDH-TPI inh inactive, PrP 5UTR inh inactive, BJeLR lethal inactive and PfHsp40 yeast inactive.
For CC(C)CCN1C(=O)COc2ccccc2C1c1nnnn1-c1ccc2c(c1)OCCO2 (centres undefined) the results were PrPC surface inh inactive.
`O=C(Nc1cccc(C(=O)O)c1)/C(=C\c1ccc2c(c1)OCO2)NC(=O)c1ccccc1Br` gave Mtb FBA inh inactive, PrPC surface inh inactive and GDH-TPI inh 36.0.
`C[C@@H]1C=CC(=O)O[C@@H]1c1ccc(C(F)(F)F)cc1` gave BJeLR lethal 92.2.
For O=C(/C(=N/N=C/c1ccc(O)c(O)c1O)c1ccccc1)c1ccccc1 the results were Mtb FBA inh inactive, PrPC surface inh inactive, GDH-TPI inh inactive, PrP 5UTR inh inactive, BJeLR lethal inactive and PfHsp40 yeast 520.
Cn1c2ccccc2c2cc(C(=O)O)ccc21 was read as Mtb FBA inh inactive, PrPC surface inh inactive, GDH-TPI inh inactive, PrP 5UTR inh inactive, BJeLR lethal inactive and PfHsp40 yeast 41.6.
For Cc1ccc(C2=NN(C(=O)CCl)C(c3ccco3)C2)o1 (centres undefined) the results were Mtb FBA inh inactive, PrPC surface inh inactive, GDH-TPI inh inactive, PrP 5UTR inh inactive, BJeLR lethal 86.6 and PfHsp40 yeast inactive.
For C#CCOCCOCCOCCNc1nc(N2CCN(C(=O)CCCCCCCCCCNC(=O)[C@H](CO)n3cc(CCCSC)nn3)CC2)nc(N2CCN(C(=O)CCCCCCCCCCNC(=O)[C@H](CCCN=C(N)N)n3cc(C[C@@H](C)CC)nn3)CC2)n1 the results were Mtb FBA inh inactive, GDH-TPI inh inactive, PrP 5UTR inh inactive and PfHsp40 yeast 30.
COC(=O)[C@]12C[C@H](CC(=O)NCc3ccccc3)C(=O)N(Cc3ccc(Cl)cc3Cl)C1=C[C@H](C1CCCC1)O[C@@H]2C was read as PrPC surface inh inactive.
Screening Cc1ccc(S(=O)(=O)Oc2ccccc2/C=N/Nc2ccc(C(=O)O)cc2)cc1 returned Mtb FBA inh inactive, PrPC surface inh inactive, GDH-TPI inh 51, PrP 5UTR inh inactive, BJeLR lethal inactive and PfHsp40 yeast inactive.
Screening CCc1nnc(NC(=O)C2CCN(S(=O)(=O)c3ccc(C)cc3)CC2)s1 returned Mtb FBA inh inactive, PrPC surface inh inactive, GDH-TPI inh inactive, PrP 5UTR inh inactive, BJeLR lethal inactive and PfHsp40 yeast inactive.
For Cc1ccc2nc(/C(C#N)=C\c3cc(C)n(-c4cccc([N+](=O)[O-])c4)c3C)[nH]c2c1 the results were Mtb FBA inh inactive, PrPC surface inh inactive, GDH-TPI inh 32, PrP 5UTR inh inactive, BJeLR lethal inactive and PfHsp40 yeast inactive.
For CCOc1ccc(-c2nc(C#N)c(N3CCOCC3)o2)cc1 the results were Mtb FBA inh 175.0, PrPC surface inh inactive, GDH-TPI inh inactive, PrP 5UTR inh inactive, BJeLR lethal inactive and PfHsp40 yeast inactive.
Screening CSc1nsc(SCC(=O)Nc2ccccc2)n1 returned Mtb FBA inh inactive, PrPC surface inh inactive, GDH-TPI inh inactive, PrP 5UTR inh inactive, BJeLR lethal inactive and PfHsp40 yeast inactive.
